{
  "source": "the OligoGym collection",
  "data": [
    {"target": "EMILIN2", "assay": "pooled miR-30 sensor sort-seq; sequence = guide strand", "settings": "shRNA", "values": [
      {"sequence": "TAGAGTTTTTACAACTATCTAT", "sensor-assay potency score (higher = more potent)": -0.151},
      {"sequence": "TATTCCAGGAACTCTCTCCTGT", "sensor-assay potency score (higher = more potent)": 0.252},
      {"sequence": "AACAACTTGAACTTTGTCCTTC", "sensor-assay potency score (higher = more potent)": 0.591},
      {"sequence": "TTGACCAATGTCACCATTCTTT", "sensor-assay potency score (higher = more potent)": -0.477},
      {"sequence": "ATAGTCATCACACTGCTGCTGG", "sensor-assay potency score (higher = more potent)": 0.195},
      {"sequence": "TTCCATTACATACAAACCGAAT", "sensor-assay potency score (higher = more potent)": -1.63}
    ]},
    {"target": "EMP1", "assay": "pooled miR-30 sensor sort-seq; sequence = guide strand", "settings": "shRNA", "values": [
      {"sequence": "TAGCATAATAACAGTAGCGATG", "sensor-assay potency score (higher = more potent)": -1.5},
      {"sequence": "TAGCCGTGGTGATACTGCGTTC", "sensor-assay potency score (higher = more potent)": -1.37},
      {"sequence": "TACCGTATTGGAAACCAACCAG", "sensor-assay potency score (higher = more potent)": -0.163},
      {"sequence": "TTCGCATAATGACTAGTGTAGA", "sensor-assay potency score (higher = more potent)": -1.4},
      {"sequence": "TTCACTGGCATATGACAGGCTG", "sensor-assay potency score (higher = more potent)": -0.108},
      {"sequence": "ATAATGACTAGTGTAGATGGAC", "sensor-assay potency score (higher = more potent)": -0.252},
      {"sequence": "TTTTTCCAAAGACCTACTGATG", "sensor-assay potency score (higher = more potent)": -1.45},
      {"sequence": "ATCTACCGTATTGGAAACCAAC", "sensor-assay potency score (higher = more potent)": -1.95},
      {"sequence": "ATAGCCGTGGTGATACTGCGTT", "sensor-assay potency score (higher = more potent)": -0.125},
      {"sequence": "TAGTGTAGATGGACACCCCCAC", "sensor-assay potency score (higher = more potent)": -0.261},
      {"sequence": "TTGAGGGCATCTTCACTGGCAT", "sensor-assay potency score (higher = more potent)": -0.461},
      {"sequence": "TCACTGGCATATGACAGGCTGT", "sensor-assay potency score (higher = more potent)": -1.18},
      {"sequence": "TTGGAAACCAACCAGACATTGG", "sensor-assay potency score (higher = more potent)": -0.971},
      {"sequence": "TACAGTTTTTCCAAAGACCTAC", "sensor-assay potency score (higher = more potent)": -0.739},
      {"sequence": "TGATGCATCTACCGTATTGGAA", "sensor-assay potency score (higher = more potent)": -0.931},
      {"sequence": "AATGGTGCTAACAAATAGCATA", "sensor-assay potency score (higher = more potent)": -1.39},
      {"sequence": "ATAGCATAATAACAGTAGCGAT", "sensor-assay potency score (higher = more potent)": -1.69},
      {"sequence": "TATTGGAAACCAACCAGACATT", "sensor-assay potency score (higher = more potent)": -1.22},
      {"sequence": "AATAGCATAATAACAGTAGCGA", "sensor-assay potency score (higher = more potent)": 0.0884},
      {"sequence": "TACTGATGCATCTACCGTATTG", "sensor-assay potency score (higher = more potent)": -1.81},
      {"sequence": "ATTCGCATAATGACTAGTGTAG", "sensor-assay potency score (higher = more potent)": -0.191},
      {"sequence": "ATAATAACAGTAGCGATGTGGA", "sensor-assay potency score (higher = more potent)": -0.819},
      {"sequence": "ACCGTATTGGAAACCAACCAGA", "sensor-assay potency score (higher = more potent)": -1.97}
    ]},
    {"target": "ENAM", "assay": "pooled miR-30 sensor sort-seq; sequence = guide strand", "settings": "shRNA", "values": [
      {"sequence": "TTCTTTATAGAACATGGTGTGT", "sensor-assay potency score (higher = more potent)": -0.573},
      {"sequence": "TAGAGCTAGTGGATTGTCCTTG", "sensor-assay potency score (higher = more potent)": 0.779},
      {"sequence": "TTGAACTTGTTGATTTCTGTAA", "sensor-assay potency score (higher = more potent)": 0.247},
      {"sequence": "TAAATTGTTCCTCAGTAGCTAA", "sensor-assay potency score (higher = more potent)": -0.863},
      {"sequence": "TTGAGCTTCCTCTTCGGGCTGA", "sensor-assay potency score (higher = more potent)": 1.2},
      {"sequence": "TTATTTGTTCTTTTGGACCCAG", "sensor-assay potency score (higher = more potent)": 0.0187},
      {"sequence": "TATAATTTGATTTATTAACTTC", "sensor-assay potency score (higher = more potent)": -0.315},
      {"sequence": "TTGAGGTATATTGTTCACCTTC", "sensor-assay potency score (higher = more potent)": -0.314},
      {"sequence": "TACTGTTGAGAGTTTCTCCAGG", "sensor-assay potency score (higher = more potent)": 0.393},
      {"sequence": "TTTAGGAGGATCTTCTTCTTTG", "sensor-assay potency score (higher = more potent)": -0.209},
      {"sequence": "TAGTCTTGTAGAGCTAGTGGAT", "sensor-assay potency score (higher = more potent)": -0.371}
    ]}
  ]
}
